Data published in PubChem BioAssay (NCATS).
Records with an inconclusive call do not appear. A call without a number means that no potency is given here. Activity calls are given as the source filed them. Calls come from the whole dose curve; as a rule, active = well fitted inhibition curve with a large enough effect; inconclusive = small, poorly fitted or top-dose-only effect; inactive = flat fitted curve, though single readings scatter.

Experiment: P-glycoprotein substrates identified in KB-8-5-11 adenocarcinoma cell line, qHTS therapeutic library screen (AID 1346987); note: nearly all actives have a fitted effect of over 65% in size
Settings: KB-8-5-11 (P-gp overexpressing) viability, CellTiter-Glo, 72 h; series mostly up to 44.5 µM
How it was run: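 Luminescence from CellTiter-Glo, read 5 min after addition, quantified survival of KB-8-5-11 (P-gp-overexpressing) cells exposed to compounds for 72 h. AC50 was derived from concentration-response curves.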
Potency is the fitted concentration of half-maximal effect.

| Compound | Potency |
| --- | --- |
| O=C(Nc1ccnc(NC(=O)C2CC2)c1)c1c(Cl)cccc1Cl | 8.2 µM (active) |
| COc1cc(C(N)=O)nc(-c2ccccn2)c1O | inactive |
| O=C(NCC(=O)N1CCCC1)Nc1ccc2cnccc2c1 | inactive |
| CC(C)C(C)C(O)C1CC23CC(=O)C4(O)C(=C2CCC3C1C)C=CC1(O)CC(O)CCC14C (stereo unspecified) | inactive |
| C/C(=C\CO[C@@H]1O[C@H](CO[C@H]2OC[C@](O)(CO)[C@H]2O)[C@@H](O)[C@H](O)[C@H]1O)C(C)(C)O | inactive |
| COC(=O)C[C@](O)(CCCC(C)(C)O)C(=O)O[C@@H]1C(OC)=CC23CCCN2CCc2cc4c(cc2[C@H]13)OCO4 (stereo partly specified) | 13 µM (active) |
